# CASP6 VEID inh: caspase-6 (human) enzyme inhibition. purified caspase-6, Z-VEID-R110 cleavage fluorescence. P55212. 350,000 tested, 0.53% active. inhibition, % at 12.5 µM. AID 686996;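 active = mean inhibition across replicates at least about 35%, with every replicate also reaching that limit, limit read from the data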
# Target sequence (P55212 24-179 limits assumed): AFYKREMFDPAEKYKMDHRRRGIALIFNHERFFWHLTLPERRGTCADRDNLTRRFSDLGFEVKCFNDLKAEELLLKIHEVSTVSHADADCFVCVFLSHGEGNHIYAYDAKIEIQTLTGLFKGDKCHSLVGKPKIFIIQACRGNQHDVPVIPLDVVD
# Target sequence (P55212 194-293 limits assumed): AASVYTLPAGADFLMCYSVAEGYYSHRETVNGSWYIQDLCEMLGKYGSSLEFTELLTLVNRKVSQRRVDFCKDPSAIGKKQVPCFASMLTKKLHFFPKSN
# FGF22 binding: FGF22 (human) thermal shift binding | AID 651658 | Q9HCT0 | 340,000 tested, 1.5% active | activity (Tm shift, normalised), % at 9.99 µM | recombinant FGF22 thermal shift, SYPRO orange fluorescence; percent of sucrose octasulfate shift, DMSO zero;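 active = mean Tm shift, scaled 0 neutral to 100 positive control, at about 1.3% or above, every replicate too, limit read from the data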
# SIRT5 block: inhibitors of human sirtuin-5 desuccinylase | Q9NXA8 | Purified SirT5, succinyl-peptide AMC, trypsin-coupled fluorescence | inhibition, % at 15 µM | 330,000 tested, 1.1% active; in the data active = inhibition above about 15%
# Target sequence (Q9NXA8 whole entry, looked up): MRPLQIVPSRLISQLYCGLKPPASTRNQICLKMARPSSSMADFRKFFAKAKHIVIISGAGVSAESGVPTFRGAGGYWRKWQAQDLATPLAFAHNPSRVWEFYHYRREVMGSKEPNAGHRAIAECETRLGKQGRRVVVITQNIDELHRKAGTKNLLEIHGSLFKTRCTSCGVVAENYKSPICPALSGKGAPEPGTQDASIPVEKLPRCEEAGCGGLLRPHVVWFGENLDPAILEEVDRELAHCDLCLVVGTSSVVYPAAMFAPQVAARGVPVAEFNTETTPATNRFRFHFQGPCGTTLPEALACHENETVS
# GSIS activator: GLuc luminescence reporter in INS-1E cells, primary screen for activators of glucose-dependent secretion of insulin. INS-1E GLuc reporter insulin secretion, 2-3 h. activation, % at 16.6 µM. 370,000 tested, 0.61% active. AID 743287;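 active = lowest replicate activation of at least 40%, so every replicate reaches that level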
# ERAP1 HTS inh: inhibitors of human ERAP1 aminopeptidase; recombinant ERAP1, Leu-AMC fluorescence, 60 min; inhibition, % at 10.7 µM; 340,000 tested, 0.15% active; Q9NZ08;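 active = mean replicate inhibition of at least 30%, or all replicates individually reaching that 30% level; inactive = mean below 30% and not every replicate reaching it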
# Hits are given with their value; - = inactive; . = no result given. The list is not random: actives were taken first. Their share in the collection is about 3.3%.
SMILES,CASP6 VEID inh,FGF22 binding,SIRT5 block,GSIS activator,ERAP1 HTS inh
NS(=O)(=O)c1ccc(N=Nc2ccc(O)c3ncccc23)cc1,51,-,-,-,-
COCCCC1CCN(C(=O)C2CCC(=O)N(CCc3ccccc3)C2)CC1 (centres undefined),-,-,-,-,-
COc1ccccc1/C=C(/NC(=O)c1ccccc1)C(=O)NCCN1CCOCC1,-,44,-,-,-
COC(=O)N(C)C[C@H]1OCc2ccccc2-c2c(n(C)c3ccccc23)C(=O)N([C@@H](C)CO)C[C@@H]1C,-,-,18,-,-
C[C@H](CO)N1C[C@H](C)[C@H](CN(C)Cc2ccc3c(c2)OCO3)Oc2ccc(NC(=O)C3CC3)cc2CC1=O,-,-,-,-,-
O=C(c1cccc([N+](=O)[O-])c1)c1cc2ccccc2o1,-,-,32,-,-
CO[C@H]1CN(C)C(=O)c2ccc(NS(C)(=O)=O)cc2OC[C@H](C)N(C(=O)C2CC2)C[C@H]1C,-,-,-,-,-
O=C(O)C1C=CC(C(=O)O)c2ccccc21 (centres undefined),-,43.8,.,.,-
COc1ccc(NC(=O)Nc2ccc3c(c2)C(=O)N([C@@H](C)CO)C[C@@H](C)[C@@H](CN(C)Cc2ccc(C(F)(F)F)cc2)OCCCC[C@@H](C)O3)cc1,-,-,17,-,-
Cc1ccc(S(=O)(=O)Nc2nc(C)cc(NCCN)n2)cc1,-,-,-,-,-
O=C(c1ccccc1)N1Cc2ccccc2[C@@H]2OC(c3ccc(OCCCO)cc3)=N[C@]2(Cc2ccccc2)C1=O,-,-,-,.,-
Cc1[nH][nH]c(=O)c1C(c1ccc(-c2ccc(C(=O)O)cc2)o1)c1c(C)[nH][nH]c1=O,-,-,-,-,-
CCCN1C[C@@H](C)[C@@H](OC)CN(C)C(=O)c2cc(NC(=O)Nc3c(C)noc3C)ccc2OC[C@H]1C,-,-,-,-,-
CC1(Cc2ccc(C(F)(F)F)o2)C(=O)Nc2ccc(-c3cccc(C(F)(F)F)c3)cc21 (centres undefined),-,-,-,173,-
CC(C)NC(=O)N1CCCCN2[C@H](C1)[C@@H](c1ccc(C#CC3CC3)cc1)[C@@H]2CO,-,-,22,-,-
CC(C)CC#Cc1ccc2c(c1)O[C@H](CN(C)C(=O)C1CCCCC1)[C@@H](C)CN([C@H](C)CO)S2(=O)=O,-,-,21,-,-
C[C@@H]1CN([C@@H](C)CO)C(=O)c2cc(-c3cccnc3)cnc2O[C@H]1CN(C)C(=O)Cc1cccnc1,-,-,-,-,-
COc1ccccc1CCc1nnc(CCC(=O)NCCOc2cccnc2)o1,-,43.7,-,-,-
C[C@@H]1CCCCO[C@@H](CN(C)Cc2ccc(C(=O)O)cc2)[C@@H](C)CN([C@@H](C)CO)C(=O)c2cc(NC(=O)c3ccccc3)ccc2O1,-,-,-,-,-
Cc1ccc(N(NC(=O)C(O)(c2ccccc2)c2ccccc2)C(=O)CCl)cc1,.,.,.,82,.
Cc1nn2c(nc(N3CCCCC3)c3ccccc32)c1C=O,-,-,-,-,-
CC(=O)NC1=NC(=O)/C(=C/c2cn(C(C)=O)nc2-c2ccccc2)S1,-,44,-,-,-
COc1ccc2c3c([nH]c2c1)[C@@H](CO)N(C(=O)Nc1ccc(F)cc1)CC31CN(Cc2ccccc2OC)C1,.,-,.,-,.
O=C(CN1CCCCC1)Nc1ccc(S(=O)(=O)c2ccc(NC(=O)CN3CCCCC3)cc2)cc1,-,44,.,-,-
O=C(N[C@H]1CC[C@H](CC(=O)N2CCc3ccccc3C2)O[C@@H]1CO)C1CCOCC1,-,-,-,-,-
SMILES,CASP6 VEID inh,FGF22 binding,SIRT5 block,GSIS activator,ERAP1 HTS inh
Cc1ccccc1C(=O)NC1CCSC1=O (centres undefined),-,-,-,121,.
C[C@H](CO)N1C[C@H](C)[C@H](CN(C)C)Oc2cc(C#CCC3CCCC3)ccc2S1(=O)=O,-,-,-,-,-
CN(CCO)c1cc(Sc2nc3ccccc3s2)c2nonc2c1[N+](=O)[O-],-,-,-,164.2,-
C[C@H](CO)N1C[C@H](C)[C@H](CN(C)C(=O)Nc2ccc(C(F)(F)F)cc2)Oc2ccc(NS(C)(=O)=O)cc2C1=O,-,-,-,-,-
CCCn1c(SCC(=O)N2CCCC(C)C2)nnc1-c1ccccn1 (centres undefined),-,-,24,.,-
COc1cccc(C2[C@H](C)C3(CCN2C)OCCO3)c1 (some centres undefined),-,.,-,-,-
O=C(C[C@@H]1C=C[C@@H](NC(=O)C2CC2)[C@@H](CO)O1)Nc1ccccc1,-,-,-,-,-
COc1cc(C(=O)OCc2cc(=O)c(O)co2)ccc1OC(F)F,-,-,-,52,-
Cc1cc(C)n(CC(=O)c2cccc(N)c2)n1,-,-,20,-,-
O=S(=O)(NC(CO)Cc1ccccc1)c1ccc(Br)cc1F (centres undefined),-,43,.,-,-
CCOC(=O)N(C)C[C@@H]1OCc2ccccc2-c2ccccc2C(=O)N([C@H](C)CO)C[C@@H]1C,-,-,-,-,-
CCN(CC)C(=O)C1=C(C)N(Cc2ccccc2)C(=O)C(CC(=O)NCCCCc2ccccc2)C1 (centres undefined),-,43,.,-,-
O=C(N/C=N/O)C(c1ccccc1)c1ncc(C(F)(F)F)cc1Cl (centres undefined),-,-,-,-,-
CC=Cc1ccc2n(c1=O)C[C@H]1[C@H](CO)[C@@H](C(=O)NCC(F)(F)F)[C@@H]2N1C(=O)C1CCCC1 (mixture of isomers),.,.,.,-,.
C[C@@H]1CCCCO[C@@H](CN(C)C(=O)Nc2cccc3ccccc23)[C@H](C)CN([C@H](C)CO)C(=O)c2cc(NS(=O)(=O)c3ccc(Cl)cc3)ccc2O1,-,2.1,-,-,-
CN(C)c1nc(=NCc2cccs2)ss1,-,-,-,72,-
CC1=CC(C)(C)N2C(=O)C3(SCC(=O)N3c3ccc(F)cc3)c3cc(C)cc1c32 (centres undefined),.,.,.,-,.
CCCC#Cc1ccc([C@@H]2[C@H](CO)N3C(=O)CN(C(=O)Nc4ccccc4)C[C@@H]23)cc1,.,.,.,-,.
Cc1cccc(C)c1OCC(N)C(C)C (centres undefined),-,-,-,.,105
O=C1CC(=Nc2ccc([N+](=O)[O-])cc2)NN1c1c(Cl)cc(Cl)cc1Cl,-,-,17.1,.,-
CN(C)C(=O)c1cccc(-c2ccccc2[C@@H]2[C@H](C#N)N(C(=O)C3CCCC3)[C@H]2CO)c1,-,.,-,-,-
Cc1cc(N2C(=O)C(O)=C(C(=O)c3cc4ccccc4o3)C2c2ccc(Cl)cc2)no1 (centres undefined),-,-,-,-,-
COc1ccc(S(=O)(=O)Nc2ccc3c(c2)C(=O)N([C@@H](C)CO)C[C@H](C)[C@H](CN(C)Cc2ccc(Oc4ccccc4)cc2)O3)cc1,-,-,38,-,-
O=C(CCCN1C(=O)/C(=C\c2ccco2)SC1=S)Nc1ccc2ccccc2c1,-,-,-,-,-
COc1ccc(C2C3(C#N)C(N)=NC(OC)(OC)C23C#N)cc1 (centres undefined),-,-,18,-,-
Cc1cccc(C)c1-n1c(SCC(=O)Nc2ccc(C(=O)O)cc2)nnc1-c1cccc(S(=O)(=O)N(C)C)c1,-,43,-,-,-
Cc1ccc(CN2C(=O)CCC2C(=O)NCCN2CCN(c3cccc(Cl)c3)CC2)cc1 (centres undefined),-,-,-,-,31
